Measured values from the supplement of paper PMC11732987, “Enantioselective OTUD7B fragment discovery through chemoproteomics screening and high-throughput optimisation” (Communications Chemistry, 2025).

Assays:
Assay in all cases: log2 ratio of Biotin-Ahx-Ub-VS probe labelling (fragment/DMSO); higher = less target engagement (more negative = stronger competition), active = hit call of the paper (q ≤ 0.05, log2 ratio ≤ -1)
Conditions in all cases: compound concentration: 200 uM; treatment time: 3 h
USP42 = biological target: T1, USP42 (UniProt Q9H9J4)
T1 sequence (whole entry): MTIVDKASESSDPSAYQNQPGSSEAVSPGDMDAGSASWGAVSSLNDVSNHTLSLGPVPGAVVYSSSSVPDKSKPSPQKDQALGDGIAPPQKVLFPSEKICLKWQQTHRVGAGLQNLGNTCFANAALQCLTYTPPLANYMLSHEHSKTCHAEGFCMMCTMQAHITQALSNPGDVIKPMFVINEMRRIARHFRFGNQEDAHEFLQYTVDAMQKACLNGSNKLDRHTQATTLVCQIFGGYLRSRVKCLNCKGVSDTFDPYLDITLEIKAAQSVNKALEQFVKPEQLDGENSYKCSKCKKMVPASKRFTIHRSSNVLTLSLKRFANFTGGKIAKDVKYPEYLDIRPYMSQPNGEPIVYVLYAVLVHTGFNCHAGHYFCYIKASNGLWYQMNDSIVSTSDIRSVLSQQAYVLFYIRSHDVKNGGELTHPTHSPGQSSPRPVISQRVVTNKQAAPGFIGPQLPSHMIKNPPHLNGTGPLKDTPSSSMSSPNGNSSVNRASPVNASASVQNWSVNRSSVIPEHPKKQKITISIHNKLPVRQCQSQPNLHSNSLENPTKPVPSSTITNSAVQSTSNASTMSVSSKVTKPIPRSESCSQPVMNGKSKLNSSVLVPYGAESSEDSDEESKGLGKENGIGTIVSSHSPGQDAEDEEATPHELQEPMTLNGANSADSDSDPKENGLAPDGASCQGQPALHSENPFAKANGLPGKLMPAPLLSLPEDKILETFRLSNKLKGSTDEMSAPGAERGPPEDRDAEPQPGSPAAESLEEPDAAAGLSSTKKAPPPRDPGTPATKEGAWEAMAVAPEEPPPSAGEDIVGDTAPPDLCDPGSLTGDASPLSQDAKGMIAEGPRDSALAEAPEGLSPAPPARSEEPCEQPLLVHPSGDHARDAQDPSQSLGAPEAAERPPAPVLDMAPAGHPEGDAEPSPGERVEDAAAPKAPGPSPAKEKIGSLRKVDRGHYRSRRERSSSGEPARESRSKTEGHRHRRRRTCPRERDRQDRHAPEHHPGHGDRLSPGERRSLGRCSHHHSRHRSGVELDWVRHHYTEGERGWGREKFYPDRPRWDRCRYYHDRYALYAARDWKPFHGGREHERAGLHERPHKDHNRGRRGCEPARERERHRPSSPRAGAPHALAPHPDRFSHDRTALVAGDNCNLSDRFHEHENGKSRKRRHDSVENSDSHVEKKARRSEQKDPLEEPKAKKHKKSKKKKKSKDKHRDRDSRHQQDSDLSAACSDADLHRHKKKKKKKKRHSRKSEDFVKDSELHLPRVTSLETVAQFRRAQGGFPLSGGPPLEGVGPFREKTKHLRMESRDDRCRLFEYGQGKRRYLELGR
Method in brief: (§1)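 HEK293T lysate (495 µg per sample, in Tris/CHAPS/IGEPAL buffer with protease inhibitors) was exposed in triplicate for 3 h to fragment at 200 µM or to vehicle, then to Biotin-Ahx-Ub-VS at 0.5 µM final for 1 h. Labelled DUBs were enriched on NeutrAvidin, digested with LysC and trypsin, and analysed by diaPASEF LC-MS/MS. Spectronaut label-free quantities were normalised to the global median, and values are average log2 ratios of fragment over vehicle from an unpaired t-test. Only proteins with ≥2 unique peptides were used.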

USP46 = USP46 (UniProt P62068)
Method in brief: as §1

USP47 = biological target: T2, USP47 (UniProt Q96K76)
T2 sequence (whole entry): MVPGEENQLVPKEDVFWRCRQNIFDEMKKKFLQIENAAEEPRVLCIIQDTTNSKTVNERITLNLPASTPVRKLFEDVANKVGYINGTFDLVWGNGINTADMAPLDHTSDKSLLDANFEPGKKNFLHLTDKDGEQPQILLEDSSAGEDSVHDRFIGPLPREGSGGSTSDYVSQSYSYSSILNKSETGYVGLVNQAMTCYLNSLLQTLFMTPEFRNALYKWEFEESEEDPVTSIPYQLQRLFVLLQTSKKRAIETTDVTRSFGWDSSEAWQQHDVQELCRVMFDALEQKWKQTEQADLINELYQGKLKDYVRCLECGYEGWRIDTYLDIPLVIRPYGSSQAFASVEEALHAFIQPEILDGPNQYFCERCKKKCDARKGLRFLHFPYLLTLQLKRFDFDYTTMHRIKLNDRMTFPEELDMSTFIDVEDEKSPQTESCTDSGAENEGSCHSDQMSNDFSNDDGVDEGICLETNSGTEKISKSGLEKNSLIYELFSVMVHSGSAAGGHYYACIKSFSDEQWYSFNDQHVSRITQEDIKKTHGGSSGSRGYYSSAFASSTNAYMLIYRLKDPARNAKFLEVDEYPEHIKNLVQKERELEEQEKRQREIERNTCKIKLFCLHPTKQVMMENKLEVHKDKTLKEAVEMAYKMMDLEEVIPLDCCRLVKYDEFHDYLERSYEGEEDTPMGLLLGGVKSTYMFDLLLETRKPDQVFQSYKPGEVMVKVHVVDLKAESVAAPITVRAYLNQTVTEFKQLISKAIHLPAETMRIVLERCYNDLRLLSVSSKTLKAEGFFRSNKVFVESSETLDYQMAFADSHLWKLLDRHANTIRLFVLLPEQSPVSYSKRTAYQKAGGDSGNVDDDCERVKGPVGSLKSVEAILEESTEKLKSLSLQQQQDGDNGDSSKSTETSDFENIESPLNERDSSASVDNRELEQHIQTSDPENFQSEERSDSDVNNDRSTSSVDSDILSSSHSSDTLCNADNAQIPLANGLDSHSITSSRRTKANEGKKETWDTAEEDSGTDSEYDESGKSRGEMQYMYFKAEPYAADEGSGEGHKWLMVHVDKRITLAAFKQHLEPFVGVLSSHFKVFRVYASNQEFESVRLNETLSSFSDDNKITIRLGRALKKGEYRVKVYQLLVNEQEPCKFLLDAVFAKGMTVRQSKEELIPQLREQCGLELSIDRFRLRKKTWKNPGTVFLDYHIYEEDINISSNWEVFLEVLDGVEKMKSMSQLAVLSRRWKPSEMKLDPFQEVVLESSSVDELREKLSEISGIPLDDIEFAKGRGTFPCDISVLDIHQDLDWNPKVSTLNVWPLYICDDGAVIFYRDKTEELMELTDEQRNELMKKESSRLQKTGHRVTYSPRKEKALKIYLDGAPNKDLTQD
Method in brief: as §1

USP48 = biological target: T3, USP48 (UniProt Q86UV5)
T3 sequence (whole entry): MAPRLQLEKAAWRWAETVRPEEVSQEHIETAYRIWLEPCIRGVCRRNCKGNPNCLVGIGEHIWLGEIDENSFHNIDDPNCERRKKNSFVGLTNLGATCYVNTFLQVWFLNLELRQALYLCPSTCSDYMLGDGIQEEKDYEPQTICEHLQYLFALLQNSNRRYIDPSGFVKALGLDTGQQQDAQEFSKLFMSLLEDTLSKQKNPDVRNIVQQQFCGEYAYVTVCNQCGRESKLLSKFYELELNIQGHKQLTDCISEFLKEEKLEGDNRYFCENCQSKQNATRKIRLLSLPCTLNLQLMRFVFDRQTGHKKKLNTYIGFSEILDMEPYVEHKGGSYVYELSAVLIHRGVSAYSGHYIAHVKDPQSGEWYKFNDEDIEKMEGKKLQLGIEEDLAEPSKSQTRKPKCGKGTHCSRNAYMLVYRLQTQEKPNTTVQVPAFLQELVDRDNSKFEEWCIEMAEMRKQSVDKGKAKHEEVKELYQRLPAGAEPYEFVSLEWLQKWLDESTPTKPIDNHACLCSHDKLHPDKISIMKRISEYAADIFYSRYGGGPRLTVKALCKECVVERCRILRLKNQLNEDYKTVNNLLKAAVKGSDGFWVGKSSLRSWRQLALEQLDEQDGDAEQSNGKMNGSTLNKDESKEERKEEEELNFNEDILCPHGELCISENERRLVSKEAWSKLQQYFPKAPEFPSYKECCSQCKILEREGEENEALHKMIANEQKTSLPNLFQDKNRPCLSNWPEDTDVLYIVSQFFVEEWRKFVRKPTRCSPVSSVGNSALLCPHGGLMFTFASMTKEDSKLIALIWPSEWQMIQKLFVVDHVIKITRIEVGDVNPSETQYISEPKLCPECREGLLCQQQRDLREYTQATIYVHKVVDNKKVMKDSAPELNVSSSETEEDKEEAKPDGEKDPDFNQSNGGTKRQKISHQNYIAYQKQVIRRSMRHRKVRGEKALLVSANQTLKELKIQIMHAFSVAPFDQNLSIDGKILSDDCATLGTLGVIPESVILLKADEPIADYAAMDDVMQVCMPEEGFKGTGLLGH
Method in brief: as §1

USP5 = biological target: T4, USP5 (UniProt P45974)
T4 sequence (whole entry): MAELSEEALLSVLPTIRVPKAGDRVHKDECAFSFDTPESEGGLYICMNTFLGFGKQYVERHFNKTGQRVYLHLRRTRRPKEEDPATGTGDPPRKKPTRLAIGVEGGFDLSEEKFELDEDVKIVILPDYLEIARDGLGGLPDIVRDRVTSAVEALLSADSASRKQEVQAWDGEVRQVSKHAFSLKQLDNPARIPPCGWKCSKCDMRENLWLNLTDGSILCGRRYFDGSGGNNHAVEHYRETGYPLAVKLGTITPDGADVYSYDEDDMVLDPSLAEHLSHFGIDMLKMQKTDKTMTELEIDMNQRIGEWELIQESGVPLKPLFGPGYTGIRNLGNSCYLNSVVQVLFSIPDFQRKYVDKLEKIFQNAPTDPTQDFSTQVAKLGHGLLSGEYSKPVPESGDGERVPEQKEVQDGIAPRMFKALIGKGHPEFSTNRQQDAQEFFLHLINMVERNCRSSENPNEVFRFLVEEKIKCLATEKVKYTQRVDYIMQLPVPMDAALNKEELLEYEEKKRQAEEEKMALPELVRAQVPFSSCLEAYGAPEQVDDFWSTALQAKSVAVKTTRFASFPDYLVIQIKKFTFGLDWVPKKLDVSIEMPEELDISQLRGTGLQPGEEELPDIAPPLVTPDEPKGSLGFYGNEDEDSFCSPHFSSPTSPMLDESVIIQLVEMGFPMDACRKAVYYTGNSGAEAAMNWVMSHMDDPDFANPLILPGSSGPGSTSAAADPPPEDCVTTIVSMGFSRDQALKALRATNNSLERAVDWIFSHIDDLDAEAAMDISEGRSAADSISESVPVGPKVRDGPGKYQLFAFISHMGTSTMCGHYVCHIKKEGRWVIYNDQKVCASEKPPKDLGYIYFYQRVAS
Method in brief: as §1

USP54 = USP54 (UniProt Q70EL1)
Method in brief: as §1

USP7 = USP7 (UniProt Q93009)
Method in brief: as §1

USP8 = biological target: T5, USP8 (UniProt P40818)
T5 sequence (whole entry): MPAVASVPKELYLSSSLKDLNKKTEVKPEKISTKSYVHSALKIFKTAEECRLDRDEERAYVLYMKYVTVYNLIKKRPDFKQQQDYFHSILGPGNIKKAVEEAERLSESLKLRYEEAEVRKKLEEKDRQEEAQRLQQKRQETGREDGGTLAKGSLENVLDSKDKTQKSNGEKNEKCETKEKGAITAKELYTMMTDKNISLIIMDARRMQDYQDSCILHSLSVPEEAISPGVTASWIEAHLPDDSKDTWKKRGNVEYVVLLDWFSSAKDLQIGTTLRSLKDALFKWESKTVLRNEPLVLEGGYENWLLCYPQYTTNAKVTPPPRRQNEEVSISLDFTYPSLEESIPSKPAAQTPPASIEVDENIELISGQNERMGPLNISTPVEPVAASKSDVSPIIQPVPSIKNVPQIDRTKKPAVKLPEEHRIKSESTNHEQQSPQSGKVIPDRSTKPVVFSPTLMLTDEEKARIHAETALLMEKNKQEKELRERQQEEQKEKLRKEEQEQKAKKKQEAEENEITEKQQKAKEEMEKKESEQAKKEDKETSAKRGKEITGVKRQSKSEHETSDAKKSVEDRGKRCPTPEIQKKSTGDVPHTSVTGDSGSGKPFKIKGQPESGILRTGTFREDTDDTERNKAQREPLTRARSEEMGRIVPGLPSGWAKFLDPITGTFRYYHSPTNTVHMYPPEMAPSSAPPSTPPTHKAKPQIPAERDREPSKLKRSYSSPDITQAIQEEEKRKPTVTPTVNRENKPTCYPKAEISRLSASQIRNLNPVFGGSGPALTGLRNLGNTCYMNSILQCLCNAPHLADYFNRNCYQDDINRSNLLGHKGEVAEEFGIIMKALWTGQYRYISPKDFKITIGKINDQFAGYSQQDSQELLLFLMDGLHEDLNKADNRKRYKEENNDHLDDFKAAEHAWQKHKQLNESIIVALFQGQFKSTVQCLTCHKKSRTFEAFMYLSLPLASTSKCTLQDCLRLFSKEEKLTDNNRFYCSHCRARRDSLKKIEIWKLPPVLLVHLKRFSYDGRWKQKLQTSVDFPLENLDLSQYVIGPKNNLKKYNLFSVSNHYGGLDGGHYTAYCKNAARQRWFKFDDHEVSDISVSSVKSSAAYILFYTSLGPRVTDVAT
Method in brief: as §1

Measured: log2 ratio of Biotin-Ahx-Ub-VS probe labelling

USP46, sequence (P62068 whole entry): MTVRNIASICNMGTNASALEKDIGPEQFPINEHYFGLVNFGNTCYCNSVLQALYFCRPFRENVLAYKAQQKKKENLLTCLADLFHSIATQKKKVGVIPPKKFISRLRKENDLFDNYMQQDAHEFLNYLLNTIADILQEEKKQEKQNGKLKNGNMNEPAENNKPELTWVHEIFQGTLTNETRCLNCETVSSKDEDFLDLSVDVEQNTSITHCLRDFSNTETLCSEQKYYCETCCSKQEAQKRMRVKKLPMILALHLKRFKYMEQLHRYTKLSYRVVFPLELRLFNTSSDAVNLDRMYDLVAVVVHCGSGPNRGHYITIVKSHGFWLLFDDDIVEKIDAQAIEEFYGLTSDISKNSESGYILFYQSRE
USP54, sequence (Q70EL1 whole entry): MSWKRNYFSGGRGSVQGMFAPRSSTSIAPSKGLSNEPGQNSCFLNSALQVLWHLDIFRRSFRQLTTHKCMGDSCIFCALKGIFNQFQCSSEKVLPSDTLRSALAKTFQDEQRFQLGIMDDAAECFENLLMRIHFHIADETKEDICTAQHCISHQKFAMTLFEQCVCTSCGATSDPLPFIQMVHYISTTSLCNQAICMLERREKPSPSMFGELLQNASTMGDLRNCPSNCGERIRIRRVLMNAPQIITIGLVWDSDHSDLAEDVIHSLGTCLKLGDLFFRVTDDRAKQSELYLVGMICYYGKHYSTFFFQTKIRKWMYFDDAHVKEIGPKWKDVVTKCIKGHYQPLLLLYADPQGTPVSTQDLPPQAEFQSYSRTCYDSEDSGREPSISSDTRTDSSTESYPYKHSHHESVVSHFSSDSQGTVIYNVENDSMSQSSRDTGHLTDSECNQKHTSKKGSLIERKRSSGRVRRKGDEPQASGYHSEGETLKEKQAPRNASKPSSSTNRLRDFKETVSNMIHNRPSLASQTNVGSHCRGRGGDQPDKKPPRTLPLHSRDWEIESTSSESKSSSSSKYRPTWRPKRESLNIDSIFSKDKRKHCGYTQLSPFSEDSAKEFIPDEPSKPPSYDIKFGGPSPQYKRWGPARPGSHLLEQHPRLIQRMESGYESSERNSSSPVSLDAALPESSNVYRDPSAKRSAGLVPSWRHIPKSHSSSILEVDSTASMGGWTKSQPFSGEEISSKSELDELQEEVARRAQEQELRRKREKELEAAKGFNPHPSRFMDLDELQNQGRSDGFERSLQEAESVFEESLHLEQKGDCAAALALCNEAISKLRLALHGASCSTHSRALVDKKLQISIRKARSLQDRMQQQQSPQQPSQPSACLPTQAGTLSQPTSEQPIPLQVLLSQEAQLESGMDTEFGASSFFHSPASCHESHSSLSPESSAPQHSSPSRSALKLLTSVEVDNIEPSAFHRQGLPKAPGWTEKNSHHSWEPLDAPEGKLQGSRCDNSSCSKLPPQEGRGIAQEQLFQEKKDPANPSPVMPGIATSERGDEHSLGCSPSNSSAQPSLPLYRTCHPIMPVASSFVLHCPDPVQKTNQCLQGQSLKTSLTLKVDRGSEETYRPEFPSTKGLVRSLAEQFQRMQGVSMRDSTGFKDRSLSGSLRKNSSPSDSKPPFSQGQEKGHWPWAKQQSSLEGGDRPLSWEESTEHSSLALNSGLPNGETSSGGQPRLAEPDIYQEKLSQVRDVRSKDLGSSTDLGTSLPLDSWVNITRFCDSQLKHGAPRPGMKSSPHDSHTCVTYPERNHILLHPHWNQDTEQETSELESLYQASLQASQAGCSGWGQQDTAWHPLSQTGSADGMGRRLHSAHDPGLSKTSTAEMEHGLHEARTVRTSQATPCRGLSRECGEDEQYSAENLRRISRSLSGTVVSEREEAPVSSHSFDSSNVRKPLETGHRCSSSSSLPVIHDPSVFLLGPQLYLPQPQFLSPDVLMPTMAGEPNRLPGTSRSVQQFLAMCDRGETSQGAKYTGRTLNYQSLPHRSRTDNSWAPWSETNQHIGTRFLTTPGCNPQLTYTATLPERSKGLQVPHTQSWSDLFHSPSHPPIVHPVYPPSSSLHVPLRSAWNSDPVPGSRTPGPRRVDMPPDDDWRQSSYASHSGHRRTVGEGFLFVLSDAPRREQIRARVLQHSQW
USP7, sequence (Q93009 whole entry, looked up): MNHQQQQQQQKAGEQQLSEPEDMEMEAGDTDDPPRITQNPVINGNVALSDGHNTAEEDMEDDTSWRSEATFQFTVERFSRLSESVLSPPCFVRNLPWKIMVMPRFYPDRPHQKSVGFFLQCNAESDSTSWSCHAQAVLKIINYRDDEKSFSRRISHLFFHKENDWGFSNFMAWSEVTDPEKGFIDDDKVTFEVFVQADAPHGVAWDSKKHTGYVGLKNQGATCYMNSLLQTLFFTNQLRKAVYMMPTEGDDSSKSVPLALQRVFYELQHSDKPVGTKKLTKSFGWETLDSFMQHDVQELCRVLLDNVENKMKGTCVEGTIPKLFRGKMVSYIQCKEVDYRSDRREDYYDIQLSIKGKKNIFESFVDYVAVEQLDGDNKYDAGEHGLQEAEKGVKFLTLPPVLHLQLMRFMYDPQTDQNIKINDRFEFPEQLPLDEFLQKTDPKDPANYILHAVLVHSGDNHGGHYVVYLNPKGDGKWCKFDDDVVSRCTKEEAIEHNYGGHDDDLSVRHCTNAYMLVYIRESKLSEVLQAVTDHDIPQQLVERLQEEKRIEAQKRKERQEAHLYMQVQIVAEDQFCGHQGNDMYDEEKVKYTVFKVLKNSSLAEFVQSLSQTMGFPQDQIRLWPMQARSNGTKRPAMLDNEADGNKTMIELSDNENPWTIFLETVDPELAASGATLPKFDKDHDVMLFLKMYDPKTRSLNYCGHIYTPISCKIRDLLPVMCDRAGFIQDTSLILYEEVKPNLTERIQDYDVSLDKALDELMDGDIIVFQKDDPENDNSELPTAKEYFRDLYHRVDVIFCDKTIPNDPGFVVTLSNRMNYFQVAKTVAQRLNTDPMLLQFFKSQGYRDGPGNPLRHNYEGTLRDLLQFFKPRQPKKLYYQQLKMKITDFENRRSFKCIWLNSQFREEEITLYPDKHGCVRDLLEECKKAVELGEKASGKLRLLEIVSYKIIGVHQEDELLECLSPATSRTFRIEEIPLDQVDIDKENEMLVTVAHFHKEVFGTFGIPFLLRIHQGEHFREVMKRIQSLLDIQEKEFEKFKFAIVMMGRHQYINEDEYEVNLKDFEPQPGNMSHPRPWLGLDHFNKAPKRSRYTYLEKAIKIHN

NC(=O)C1CCCN(C(=O)CCl)C1 (stereo not drawn)
inactive: USP42 -0.105 | USP46 0.15 | USP47 -0.831 | USP48 -0.259 | USP5 -0.0828 | USP54 0.785 | USP7 -0.0546 | USP8 -0.122
